# Laboratory results from PubChem BioAssay AID1456 (Vanderbilt High Throughput Screening Facility, 2008).
# In all, about 190,000 compounds went through this assay and about 4,100 (2.2%) were called active.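 Rule for the calls: active = thallium flux slope and its plate-corrected score both differing from the plate sample mean at a set confidence after two filtering rounds, in either direction; inactive = the rest.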 The full list was thinned out, with actives kept by preference.
# Target: Solute carrier family 12 member 5 (Homo sapiens) (UniProt Q9H2X9)
# Sequence (Q9H2X9 whole entry, looked up): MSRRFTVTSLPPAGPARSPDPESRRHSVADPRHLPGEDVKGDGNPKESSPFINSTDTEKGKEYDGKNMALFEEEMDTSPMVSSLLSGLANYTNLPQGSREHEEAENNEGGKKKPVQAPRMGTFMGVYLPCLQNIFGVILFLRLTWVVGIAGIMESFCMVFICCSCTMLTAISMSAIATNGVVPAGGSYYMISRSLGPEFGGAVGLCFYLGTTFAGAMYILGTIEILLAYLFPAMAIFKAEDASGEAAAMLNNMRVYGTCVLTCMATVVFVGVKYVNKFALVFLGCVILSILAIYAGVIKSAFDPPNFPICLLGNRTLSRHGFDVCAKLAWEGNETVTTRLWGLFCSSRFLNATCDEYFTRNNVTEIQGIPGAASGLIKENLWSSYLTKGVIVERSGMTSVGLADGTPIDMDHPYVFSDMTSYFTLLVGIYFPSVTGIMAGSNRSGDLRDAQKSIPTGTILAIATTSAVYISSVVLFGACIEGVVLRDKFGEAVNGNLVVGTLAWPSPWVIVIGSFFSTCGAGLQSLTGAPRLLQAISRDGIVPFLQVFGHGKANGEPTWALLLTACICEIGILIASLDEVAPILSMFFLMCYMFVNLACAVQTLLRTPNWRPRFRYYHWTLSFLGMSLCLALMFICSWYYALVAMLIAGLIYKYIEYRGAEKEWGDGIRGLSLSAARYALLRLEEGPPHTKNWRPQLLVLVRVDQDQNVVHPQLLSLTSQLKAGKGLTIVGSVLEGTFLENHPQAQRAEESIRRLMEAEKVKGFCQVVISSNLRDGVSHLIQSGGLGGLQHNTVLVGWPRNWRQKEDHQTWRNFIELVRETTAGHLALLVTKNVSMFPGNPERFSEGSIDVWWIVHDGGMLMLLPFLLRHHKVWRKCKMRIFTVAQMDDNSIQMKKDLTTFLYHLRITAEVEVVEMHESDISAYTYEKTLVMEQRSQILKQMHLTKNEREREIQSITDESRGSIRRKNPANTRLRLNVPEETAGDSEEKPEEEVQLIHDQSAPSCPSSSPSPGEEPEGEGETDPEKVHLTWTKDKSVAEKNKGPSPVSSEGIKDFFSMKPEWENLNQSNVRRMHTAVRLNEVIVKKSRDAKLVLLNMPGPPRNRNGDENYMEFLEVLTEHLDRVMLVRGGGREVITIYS
# Assay: modulation of human KCC2 ion transport – cell-based, HEK293 KCC2, FluoZin-2 fluorescence, MLSMR, primary screen (AID 1456);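 note: slope of fluorescence scaled to starting intensity during 10 to 20 s after thallium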
# Conditions: KCC2 cells, thallium flux FluoZin-2 fluorescence; at 10 µM
row,SMILES,B-score of Tl+ flux slope (higher = more flux/activation; lower = inhibition)
1,COc1ccc(-c2nc(CS(=O)CC(=O)NCc3ccccn3)c(C)o2)cc1 (stereo not given),1.46 (inactive)
2,Cc1nn(-c2ccccc2)c(=O)c2noc(C)c12,-0.0422 (inactive)
3,O=c1[nH]nc(CSCc2ccccc2Cl)[nH]1,1.48 (inactive)
4,CN(C)S(=O)(=O)c1cccc(NC(=O)COC(=O)c2cc(=O)[nH]c(=O)[nH]2)c1,-0.0283 (inactive)
5,CCn1c(CSCc2c(Cl)cccc2Cl)n[nH]c1=S,-0.136 (inactive)
6,Cc1csc(NC(=O)CSc2ccc(-c3ccc(F)cc3)nn2)n1,-4.45 (inactive)
7,Cc1nc(=O)c(-c2ccccc2)c(C)n1-c1ccc(Br)cc1,-0.435 (inactive)
8,N#Cc1nc(Cc2cccc3ccccc23)oc1NCc1ccc2c(c1)OCO2,-5.13 (active)
9,COc1cccc(NC(=O)C(Sc2nnnn2C)c2ccccc2)c1 (stereo not given),-0.113 (inactive)
10,CCOC(=O)C1CCCN(C(=O)/C=C/c2ccc(OC)cc2)C1 (stereo not given),-0.769 (inactive)
11,CN(C)c1ccc(/C=C2\NC(=S)N(Cc3ccccc3)C2=O)cc1,2.56 (inactive)
12,O=C(Nc1nnc(CCN2CCCCC2)s1)c1cccc(Cl)c1,0.116 (inactive)
13,Cc1c(C)c(C)c2[nH]c(=S)[nH]c2c1C,0.63 (inactive)
14,CCn1c(SCc2ccccc2)nc2c(c1=O)SCC2,-2.99 (active)
15,CCOc1cc2[nH]c(=O)n(CCC(=O)NCc3ccc(OC)cc3)c(=O)c2cc1OCC,0.0101 (inactive)
16,CCCCN(C)Cc1c(C)[nH]c2ccc(Cl)cc2c1=O,-0.235 (inactive)
17,CSc1sc(C(=O)NC(=O)NCc2cccnc2)c(C)c1-c1ccon1,-1.42 (inactive)
18,NC(=O)N/N=C\c1cccs1,0.148 (inactive)
19,CCOc1ccc(-c2n[nH]c(=S)n2/N=C/c2cc3c(cc2[N+](=O)[O-])OCO3)cc1,0.939 (inactive)
20,CC[C@@H](C)[C@@H](C(=O)N1CCN(C(=O)OC(C)(C)C)CC1)n1cc(CCC(=O)O)nn1,3.74 (active)
21,CCOCC(=O)Nc1ncc(S(=O)(=O)c2ccc([N+](=O)[O-])cc2)s1,-0.205 (inactive)
22,COc1cccc(NC(=S)NC(=O)c2c(Cl)c(C)nn2C)c1,39.2 (active)
23,O=C(Nc1ccccc1)N1CCN(Cc2ccccc2)CC1,-0.481 (inactive)
24,CSc1nc2sc3c(c2c(=O)[nH]1)CCc1ccccc1-3,0.526 (inactive)

row,SMILES,B-score of Tl+ flux slope (higher = more flux/activation; lower = inhibition)
1,Cc1ccc(-n2c(O)c(C=Nc3ccc(S(=O)(=O)Nc4ncccn4)cc3)c3ccccc3c2=O)cc1C,-0.0402 (inactive)
2,Cc1cccc(-n2c(SCC(N)=O)nc3c(c2=O)C2(CCCCC2)Cc2ccccc2-3)c1,4.92 (active)
3,O=C(CCc1ccccc1)Nc1ncc([N+](=O)[O-])s1,-3 (inactive)
4,O=C1CC(c2cccc(F)c2)C2=C(CCCC2=O)N1 (stereo not given),-0.124 (inactive)
5,C=CCC(Nc1ccccc1)c1cccc(OC)c1OC (stereo not given),-1.46 (inactive)
6,Cc1ccc(OC(=O)c2cc3ccccc3o2)cc1,0.278 (inactive)
7,C/C(=N\NC(=O)C(N)=O)c1ccc2c(c1)OCCO2,0.474 (inactive)
8,CC(NC(=S)Nc1ccccc1)C(c1cccs1)N1CCOCC1 (stereo not given),0.588 (inactive)
9,Cc1ccccc1N/N=C/c1ccc(N2CCOCC2)cc1,3.06 (active)
10,O=C(Nc1ccc2ccccc2c1)/C(=C\c1ccc2c(c1)OCO2)NC(=O)c1ccco1,0.0996 (inactive)
11,O=C1Cc2ccccc2Sc2ccc(Cl)cc21,0.587 (inactive)
12,CC(Oc1ccc2ccccc2c1)C(=O)NNC(=S)NC(=O)c1ccco1 (stereo not given),25.4 (active)
13,Cc1[nH]n(-c2ccc(Cl)cc2)c(=O)c1/C=N/n1c(C)nc2ccccc2c1=O,1.71 (inactive)
14,Cc1c(NC(=O)CN2C(=O)C(=O)N(Cc3ccccc3)C2=O)c(=O)n(-c2ccccc2)n1C,0.0462 (inactive)
15,O=C1/C(=C/c2ccc3c(c2)OCO3)CCC/C1=C\c1ccc2c(c1)OCO2,0.12 (inactive)
16,O=C1CCCC(O)=C1N=Nc1ccc(S(=O)(=O)N2CCOCC2)cc1,-0.62 (inactive)
17,Cc1ccc(-c2nc(SCC(=O)Nc3ccccc3OC(F)F)c3c(C)c(C(=O)O)sc3n2)cc1,-0.62 (inactive)
18,O=C(Cn1nnc(N2CCCCC2)n1)c1ccc(Cl)c(Cl)c1,-0.13 (inactive)
19,COc1ccc(Cl)cc1NC(=O)CN(C)C(=O)CNC(=O)C12CC3CC(CC(C3)C1)C2,0.0604 (inactive)
20,O=C(Nn1c(SCc2ccc([N+](=O)[O-])cc2)nc2ccccc2c1=O)c1ccc(F)cc1,0.0971 (inactive)
21,CC(=O)Nc1cccc(NC(=O)c2c(-c3ccccc3)noc2C)c1,-0.00829 (inactive)
22,CCCCCC(=O)NC(=S)NNC(=O)c1ccc([N+](=O)[O-])cc1,11.7 (active)
23,O=C(COC(=O)c1ccc(Oc2ccccc2)cc1)Nc1nnc(-c2ccccc2)o1,42.1 (active)
24,CNC(=S)N/N=C/c1ccc(N2CCOCC2)s1,1.59 (inactive)

row,SMILES,B-score of Tl+ flux slope (higher = more flux/activation; lower = inhibition)
1,Cc1ccc(C(=O)N/C(=C\c2ccco2)C(=O)NC2CCS(=O)(=O)C2)cc1 (stereo not given),-1.21 (inactive)
2,N#CCc1ccc(OC(=O)c2cccnc2)cc1,0.815 (inactive)
3,COc1ccc2[nH]c3ccc(OC)cc3c2c1,0.0914 (inactive)
4,CNC(=O)/C(=C\C=C\c1ccccc1)NC(=O)c1ccc([N+](=O)[O-])cc1,-6.01 (active)
5,Cc1ccc(C2CC(c3cccc(C)c3)n3nc(N)nc3N2)cc1 (stereo not given),1.35 (inactive)
6,CCOC(=O)C1CCN(c2c(Nc3cc(C)cc(C)c3)c(=O)c2=O)CC1,0.776 (inactive)
7,COc1ccccc1NC(=S)NC(=O)C(C)C,1.52 (inactive)
8,Cc1ccc(-c2n[nH]c(=S)n2/N=C/c2cc3c(cc2[N+](=O)[O-])OCO3)cc1,0.106 (inactive)
9,Cc1ccc(C(=O)NNC2=Nc3cc([N+](=O)[O-])ccc3OC2)cc1,0.865 (inactive)
10,NS(=O)(=O)c1ccc(NC(=S)NC(=O)c2cccc(Br)c2)cc1,1.13 (inactive)
11,COC(=O)C1=C(C)NC(=O)/C1=C/c1ccc(CNS(=O)(=O)c2ccc(C)cc2)o1,-0.17 (inactive)
12,Cc1ccc(OCc2n[nH]c(=S)n2-c2ccc(C)cc2)cc1,13.5 (active)
13,COc1ccc(C(=O)N/N=C(\C)CC(=O)Nc2ccc(Cl)cn2)cc1,-0.466 (inactive)
14,CCOC(=O)N/N=C1\CC(C)S(=O)(=O)c2ccc(Cl)cc21 (stereo not given),-0.00493 (inactive)
15,Cc1ccc(SCc2c(C(=O)N/N=C/C3CC=CCC3)nnn2-c2nonc2N)cc1 (stereo not given),-0.374 (inactive)
16,Cc1cc(C(=O)OCC(=O)Nc2nccs2)c2ccccc2n1,-0.12 (inactive)
17,O=C(CN(c1cccc(Cl)c1)S(=O)(=O)c1ccccc1)NN=C1CCCC1,3.73 (active)
18,C/C=N/N(c1ccccc1)c1ccccc1,0.121 (inactive)
19,Cc1ccccc1Nc1nnc(SCC(=O)c2cc3ccccc3o2)s1,-2.32 (inactive)
20,O=C1CC(Cc2ccc(Cl)cc2)C(=O)N1c1cc(Cl)ccn1 (stereo not given),-1.2 (inactive)
21,CCc1nc2sc3c(Cl)ncnc3c2c2c1CCCC2,1.2 (inactive)
22,O=C(O)c1ccccc1C(=O)Nc1ccccc1[N+](=O)[O-],-0.0678 (inactive)
23,O=C(Cn1cnc2c(nnn2Cc2ccc(F)cc2)c1=O)NCc1ccc2c(c1)OCO2,-2.61 (active)
24,COc1ccc(S(=O)(=O)Nc2cccnc2)c(Cl)c1Cl,0.54 (inactive)

row,SMILES,B-score of Tl+ flux slope (higher = more flux/activation; lower = inhibition)
1,O=C(Nc1ccc2oc(-c3ccc4ccccc4c3)nc2c1)c1cccs1,0.746 (inactive)
2,COc1ccc(OC)c2sc(NC(=O)C3COc4ccccc4O3)nc12 (stereo not given),-1.33 (inactive)
3,NNC(=O)c1cccc(COCC(F)(F)C(F)F)c1,-0.618 (inactive)
4,O=C(O)CC1(CC(=O)Nc2cccc(C(F)(F)F)c2)CCCC1,-1.45 (inactive)
5,OCCCC1CCCCN1Cc1nc(Cc2ccccc2Cl)no1 (stereo not given),-0.7 (inactive)
6,Cc1c(NC(=O)CSc2cccc3cccnc23)c(=O)n(-c2ccccc2)n1C,4.92 (active)
7,CN(C)C(=O)c1nc2ccc(Cl)cn2c1CNCc1cccc(OC(F)(F)F)c1,-0.562 (inactive)
8,COc1ccc(/C=C/C(=O)c2cc(Br)ccc(=O)c2O)cc1,22.3 (active)
9,CCC(C(=O)OCC(=O)Nc1ccc(C(=O)Nc2ccc(OC)cc2)cc1)c1ccccc1 (stereo not given),-0.012 (inactive)
10,S=c1[nH]nc(COc2ccccc2)n1-c1ccccc1,0.195 (inactive)
11,CS(=O)(=O)N(CC(=O)N1CCN(c2ccc(F)cc2)CC1)C1CCCCC1,-3.33 (active)
12,COc1ccc(Cl)cc1C(=O)NNC(=S)NC(=O)/C=C/c1ccco1,28.5 (active)
13,Cc1cc(=O)[nH]c(SCC(=O)Nc2ccc(Br)cc2)n1,1.17 (inactive)
14,Cc1cccc(C2C3=C(CCCC3=O)N=C3c4ccccc4C(=O)C32)c1 (stereo not given),1.41 (inactive)
15,O=C(Nc1nnc(C2CC2)s1)C1=NN(C2CCS(=O)(=O)C2)C(=O)CC1 (stereo not given),0.0275 (inactive)
16,CCc1ccc(CCC(=O)Nc2ccc(S(N)(=O)=O)cc2)o1,1.49 (inactive)
17,COc1ccc(CCNC(=O)c2ccco2)cc1,0.796 (inactive)
18,COc1ccc2nc(NC(=O)NC3CCCCC3)sc2c1,-1.35 (inactive)
19,CCOc1ccccc1N1CN(Cc2ccccc2)CNC1=S,-0.426 (inactive)
20,O=C(CNCc1cccs1)Nc1cc(S(=O)(=O)N2CCCC2)ccc1Cl,-3.68 (active)
21,Cc1nc(Cl)c(C#N)c2c1CCCC2,-1.49 (inactive)
22,O=C(NC(=S)N1CCc2ccccc21)c1ccco1,23.3 (active)
23,Cc1ccc(OCc2nc(C#N)c(N3CCCC3)o2)cc1,-0.743 (inactive)
